± gives the standard deviation of the averaged measurements. Targets with the largest changes are over-represented here; the source holds about 5,400 in all.

Compound in this assay: Nc1nc2c(ncn2[C@@H]2O[C@H](COP(=O)(O)OP(=O)(O)OP(=O)(O)O)[C@@H](O)[C@H]2O)c(=O)[nH]1 [guanosine triphosphate]
In words: NP40-soluble protein abundance relative to vehicle (solubility fold change) (ratio); higher = more soluble protein in presence of GTP. Summed up:
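Each value is a fold change relative to the detergent-processed vehicle, calculated per replicate from vsn-normalised intensities. Jurkat crude lysate received eight concentrations (0.1 to 10 mM) for 10 min at room temperature and 3 min at 37 °C, then was solubilised in 0.8% NP40 with benzonase (60 min, 4 °C). The ultracentrifuged supernatant was TMT-labelled and run by LC-MS/MS in three independent experiments.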

Chain of UniProt Q16851 (Q16851 whole entry, one chain of several): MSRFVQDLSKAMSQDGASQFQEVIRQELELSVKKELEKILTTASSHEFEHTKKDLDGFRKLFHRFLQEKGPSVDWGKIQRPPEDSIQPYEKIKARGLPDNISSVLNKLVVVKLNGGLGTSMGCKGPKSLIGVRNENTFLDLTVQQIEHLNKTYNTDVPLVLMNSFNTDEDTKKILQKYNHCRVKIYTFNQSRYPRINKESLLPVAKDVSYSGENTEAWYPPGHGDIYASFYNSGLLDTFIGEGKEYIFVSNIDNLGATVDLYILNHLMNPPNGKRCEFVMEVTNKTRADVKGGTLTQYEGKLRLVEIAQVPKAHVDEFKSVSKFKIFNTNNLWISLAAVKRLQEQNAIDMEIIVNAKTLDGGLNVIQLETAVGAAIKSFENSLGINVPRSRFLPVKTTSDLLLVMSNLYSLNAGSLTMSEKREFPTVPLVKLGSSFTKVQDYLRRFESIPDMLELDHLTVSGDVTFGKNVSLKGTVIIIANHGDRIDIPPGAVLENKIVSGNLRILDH
Chain of UniProt Q9BZL6 (Q9BZL6 whole entry, one chain of several): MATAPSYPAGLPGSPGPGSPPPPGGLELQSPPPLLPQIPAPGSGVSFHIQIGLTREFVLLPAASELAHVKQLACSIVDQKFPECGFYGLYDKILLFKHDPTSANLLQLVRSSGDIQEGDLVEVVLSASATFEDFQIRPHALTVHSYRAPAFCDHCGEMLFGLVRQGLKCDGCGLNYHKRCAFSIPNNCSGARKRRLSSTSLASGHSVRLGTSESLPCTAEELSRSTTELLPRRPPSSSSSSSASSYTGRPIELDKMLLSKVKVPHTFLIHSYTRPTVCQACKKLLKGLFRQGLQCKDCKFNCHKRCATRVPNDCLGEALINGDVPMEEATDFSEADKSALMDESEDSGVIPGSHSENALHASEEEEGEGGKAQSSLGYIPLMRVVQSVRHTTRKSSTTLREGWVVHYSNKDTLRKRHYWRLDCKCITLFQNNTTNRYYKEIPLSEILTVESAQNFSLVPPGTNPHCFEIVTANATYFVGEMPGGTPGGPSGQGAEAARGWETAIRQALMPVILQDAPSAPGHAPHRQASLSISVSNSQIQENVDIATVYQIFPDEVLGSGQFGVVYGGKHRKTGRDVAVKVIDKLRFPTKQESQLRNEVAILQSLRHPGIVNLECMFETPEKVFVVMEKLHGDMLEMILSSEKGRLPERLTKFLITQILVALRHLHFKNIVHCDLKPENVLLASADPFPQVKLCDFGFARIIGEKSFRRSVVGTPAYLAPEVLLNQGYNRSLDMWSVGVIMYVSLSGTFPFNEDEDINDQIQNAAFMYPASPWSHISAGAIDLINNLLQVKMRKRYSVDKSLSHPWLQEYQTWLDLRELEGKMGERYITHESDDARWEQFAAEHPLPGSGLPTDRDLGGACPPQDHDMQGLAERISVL
Chain of UniProt Q9H4A3 (Q9H4A3 whole entry, looked up, one chain of several): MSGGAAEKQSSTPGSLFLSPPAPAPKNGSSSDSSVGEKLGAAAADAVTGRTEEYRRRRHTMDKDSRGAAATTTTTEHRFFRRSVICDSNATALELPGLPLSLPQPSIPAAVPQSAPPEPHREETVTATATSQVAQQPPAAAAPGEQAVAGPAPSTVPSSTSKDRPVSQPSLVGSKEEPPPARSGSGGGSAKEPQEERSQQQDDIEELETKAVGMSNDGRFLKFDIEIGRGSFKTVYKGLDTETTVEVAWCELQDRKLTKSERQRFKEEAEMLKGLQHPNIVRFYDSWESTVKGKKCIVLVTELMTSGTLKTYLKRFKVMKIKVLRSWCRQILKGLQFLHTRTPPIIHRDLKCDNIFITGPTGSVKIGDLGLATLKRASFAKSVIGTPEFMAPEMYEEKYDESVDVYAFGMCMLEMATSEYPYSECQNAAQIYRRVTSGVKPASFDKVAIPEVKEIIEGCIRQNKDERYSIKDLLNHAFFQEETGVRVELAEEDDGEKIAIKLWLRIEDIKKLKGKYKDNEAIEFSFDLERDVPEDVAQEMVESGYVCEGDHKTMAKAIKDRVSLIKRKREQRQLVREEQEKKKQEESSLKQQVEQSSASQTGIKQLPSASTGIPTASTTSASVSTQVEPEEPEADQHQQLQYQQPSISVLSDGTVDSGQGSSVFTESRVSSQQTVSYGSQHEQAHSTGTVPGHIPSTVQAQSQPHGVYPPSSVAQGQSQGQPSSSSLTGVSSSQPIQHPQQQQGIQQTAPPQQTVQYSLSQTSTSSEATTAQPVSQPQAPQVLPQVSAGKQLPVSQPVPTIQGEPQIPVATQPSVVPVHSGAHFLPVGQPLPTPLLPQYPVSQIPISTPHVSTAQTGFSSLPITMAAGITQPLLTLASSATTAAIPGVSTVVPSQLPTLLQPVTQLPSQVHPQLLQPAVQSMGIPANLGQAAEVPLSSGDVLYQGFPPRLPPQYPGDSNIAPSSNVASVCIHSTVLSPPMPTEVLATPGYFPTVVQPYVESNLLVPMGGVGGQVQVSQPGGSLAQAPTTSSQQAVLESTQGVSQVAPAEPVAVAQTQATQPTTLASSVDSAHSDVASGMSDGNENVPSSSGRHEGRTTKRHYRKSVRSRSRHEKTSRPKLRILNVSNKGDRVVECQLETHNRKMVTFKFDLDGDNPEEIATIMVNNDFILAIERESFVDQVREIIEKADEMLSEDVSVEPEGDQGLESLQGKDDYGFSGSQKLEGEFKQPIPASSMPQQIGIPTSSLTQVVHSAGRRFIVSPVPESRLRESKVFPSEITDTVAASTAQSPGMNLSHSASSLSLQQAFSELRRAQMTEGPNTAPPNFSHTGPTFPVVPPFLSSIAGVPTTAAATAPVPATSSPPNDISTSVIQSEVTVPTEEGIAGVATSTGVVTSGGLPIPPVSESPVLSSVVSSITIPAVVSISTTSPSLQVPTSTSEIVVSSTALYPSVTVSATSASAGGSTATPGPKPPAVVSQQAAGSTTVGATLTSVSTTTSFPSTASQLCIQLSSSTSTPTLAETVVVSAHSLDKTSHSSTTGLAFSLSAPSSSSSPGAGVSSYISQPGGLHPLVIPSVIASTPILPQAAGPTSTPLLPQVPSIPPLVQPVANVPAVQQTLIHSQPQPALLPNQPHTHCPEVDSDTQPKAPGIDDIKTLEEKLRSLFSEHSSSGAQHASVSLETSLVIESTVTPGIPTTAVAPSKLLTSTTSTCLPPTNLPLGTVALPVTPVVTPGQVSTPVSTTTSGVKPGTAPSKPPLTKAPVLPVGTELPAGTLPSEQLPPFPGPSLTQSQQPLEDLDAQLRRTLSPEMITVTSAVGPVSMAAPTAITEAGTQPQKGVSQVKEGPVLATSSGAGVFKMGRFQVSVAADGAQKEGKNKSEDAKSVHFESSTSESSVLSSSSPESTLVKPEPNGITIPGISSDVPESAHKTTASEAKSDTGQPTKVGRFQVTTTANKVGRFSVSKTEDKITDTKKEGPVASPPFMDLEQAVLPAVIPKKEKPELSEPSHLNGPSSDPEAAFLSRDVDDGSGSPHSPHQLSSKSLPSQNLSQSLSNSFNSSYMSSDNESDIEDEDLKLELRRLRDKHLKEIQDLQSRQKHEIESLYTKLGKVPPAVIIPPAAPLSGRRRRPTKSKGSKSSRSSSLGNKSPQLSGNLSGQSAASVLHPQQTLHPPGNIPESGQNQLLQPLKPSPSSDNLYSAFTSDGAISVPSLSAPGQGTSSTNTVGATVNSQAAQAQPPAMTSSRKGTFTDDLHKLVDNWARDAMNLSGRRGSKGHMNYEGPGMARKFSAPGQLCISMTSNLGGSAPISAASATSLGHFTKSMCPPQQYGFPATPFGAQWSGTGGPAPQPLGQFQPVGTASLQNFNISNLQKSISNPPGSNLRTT
Chain of UniProt Q8NCD3 (Q8NCD3 whole entry, one chain of several): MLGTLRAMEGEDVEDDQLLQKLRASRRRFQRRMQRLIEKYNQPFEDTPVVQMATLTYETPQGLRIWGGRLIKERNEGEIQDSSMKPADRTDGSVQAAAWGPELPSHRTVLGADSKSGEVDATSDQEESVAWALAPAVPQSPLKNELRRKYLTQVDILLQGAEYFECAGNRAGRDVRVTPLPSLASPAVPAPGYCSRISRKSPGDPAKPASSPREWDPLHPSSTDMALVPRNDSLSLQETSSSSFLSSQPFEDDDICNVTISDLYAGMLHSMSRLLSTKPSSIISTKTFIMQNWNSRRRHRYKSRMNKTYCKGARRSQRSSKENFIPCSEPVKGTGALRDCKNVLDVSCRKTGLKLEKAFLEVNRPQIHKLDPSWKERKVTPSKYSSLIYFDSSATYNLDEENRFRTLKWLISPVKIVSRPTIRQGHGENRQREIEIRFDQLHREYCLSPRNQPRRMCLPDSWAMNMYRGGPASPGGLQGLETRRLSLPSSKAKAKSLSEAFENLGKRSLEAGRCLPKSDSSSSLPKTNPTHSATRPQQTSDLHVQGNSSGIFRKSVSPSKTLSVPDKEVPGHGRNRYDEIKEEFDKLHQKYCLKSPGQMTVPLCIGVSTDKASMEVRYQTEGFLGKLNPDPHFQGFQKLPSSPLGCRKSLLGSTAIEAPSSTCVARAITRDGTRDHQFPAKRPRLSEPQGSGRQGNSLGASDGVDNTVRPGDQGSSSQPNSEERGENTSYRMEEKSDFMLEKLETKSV
Chain of UniProt Q13557 (Q13557 whole entry, one chain of several): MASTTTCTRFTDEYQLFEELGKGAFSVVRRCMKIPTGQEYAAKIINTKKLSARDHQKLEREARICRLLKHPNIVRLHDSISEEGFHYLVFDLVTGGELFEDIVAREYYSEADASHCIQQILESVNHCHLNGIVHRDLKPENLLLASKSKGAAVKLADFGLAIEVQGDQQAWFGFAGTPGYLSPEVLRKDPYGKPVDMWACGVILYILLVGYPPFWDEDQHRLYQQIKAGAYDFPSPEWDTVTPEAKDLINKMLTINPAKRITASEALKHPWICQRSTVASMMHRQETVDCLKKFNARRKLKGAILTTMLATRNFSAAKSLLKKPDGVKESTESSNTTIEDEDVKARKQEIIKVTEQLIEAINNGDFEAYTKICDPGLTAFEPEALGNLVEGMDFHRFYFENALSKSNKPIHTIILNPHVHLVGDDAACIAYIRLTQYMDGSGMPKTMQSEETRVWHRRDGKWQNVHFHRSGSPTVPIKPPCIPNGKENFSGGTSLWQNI

For A0A087WZV8|A0A0G2JN66 (UniProt P01850), the NP40-soluble protein abundance worked out at 1.02 ± 0.032 (concentration: 0.1mM); 1.04 ± 0.034 (concentration: 0.5mM); 1.002 ± 0.0081 (concentration: 1mM); 1.01 ± 0.042 (concentration: 2mM); 1.01 ± 0.036 (concentration: 4mM); 0.98 ± 0.023 (concentration: 6mM). Moreover, the NP40-soluble protein abundance was 0.977 ± 0.04 (concentration: 8mM) and 0.976 ± 0.046 (concentration: 10mM).

For “C9IY68|C9J384|Q9BQ75|Q9BQ75-2 (UniProt Q9BQ75)”, the NP40-soluble protein abundance (concentration: 0.1mM) was 0.945 ± 0.058; the NP40-soluble protein abundance (concentration: 0.5mM) was 1.03 ± 0.083; the NP40-soluble protein abundance (concentration: 1mM) stood at 1.06 ± 0.071; the NP40-soluble protein abundance (concentration: 2mM) amounted to 1.1 ± 0.058; the NP40-soluble protein abundance (concentration: 4mM) was determined as 1.17 ± 0.069; the NP40-soluble protein abundance (concentration: 6mM) is 1.22 ± 0.094. Further, the NP40-soluble protein abundance by setting is: (concentration: 8mM) 1.23 ± 0.12; (concentration: 10mM) 1.31 ± 0.04.

A0A0X1KG71|Q8WX92 (UniProt Q8WX92): the NP40-soluble protein abundance is, setting by setting: (concentration: 0.1mM) 0.9588 ± 0.0051; (concentration: 0.5mM) 0.964 ± 0.014; (concentration: 1mM) 0.9785 ± 0.0083; (concentration: 2mM) 0.973 ± 0.016; (concentration: 4mM) 0.957 ± 0.025; (concentration: 6mM) 0.96 ± 0.012. Also, the NP40-soluble protein abundance by setting is: (concentration: 8mM) 0.936 ± 0.024; (concentration: 10mM) 0.946 ± 0.02.

For “E9PG35|E9PHF7|F5GYT8|Q96RQ3|G5E9X5 (UniProt Q96RQ3)”, the NP40-soluble protein abundance stood at 1.04 ± 0.093 (concentration: 0.1mM); 1.07 ± 0.078 (concentration: 0.5mM); 1.02 ± 0.16 (concentration: 1mM); 1.08 ± 0.11 (concentration: 2mM); 1.09 ± 0.15 (concentration: 4mM); 1.08 ± 0.077 (concentration: 6mM). Further, the NP40-soluble protein abundance runs as follows: (concentration: 8mM) 1.05 ± 0.19; (concentration: 10mM) 1.03 ± 0.13.

For the target “D6R938|E9PBG7|E9PF82|Q13557|Q13557-10|Q13557-11|Q13557-12|Q13557-3|Q13557-4|Q13557-5|Q13557-6|Q13557-8|Q13557-9 (UniProt Q13557)”, the NP40-soluble protein abundance is, setting by setting: (concentration: 0.1mM) 1 ± 0.11; (concentration: 0.5mM) 1.04 ± 0.14; (concentration: 1mM) 1.07 ± 0.14; (concentration: 2mM) 1.08 ± 0.15; (concentration: 4mM) 1.1 ± 0.1; (concentration: 6mM) 1.13 ± 0.1. Also, the NP40-soluble protein abundance is, setting by setting: (concentration: 8mM) 1.09 ± 0.17; (concentration: 10mM) 1.14 ± 0.14.

In the case of C9J8R4|C9JVE2|Q96GG9 (UniProt Q96GG9), the NP40-soluble protein abundance by setting is: (concentration: 0.1mM) 0.935 ± 0.042; (concentration: 0.5mM) 0.919 ± 0.034; (concentration: 1mM) 0.903 ± 0.049; (concentration: 2mM) 0.889 ± 0.072; (concentration: 4mM) 0.867 ± 0.048; (concentration: 6mM) 0.87 ± 0.044. The NP40-soluble protein abundance reads like this: (concentration: 8mM) 0.842 ± 0.077; (concentration: 10mM) 0.84 ± 0.084.

C9JWG0|Q16851-2 (UniProt Q16851): the NP40-soluble protein abundance by setting is: (concentration: 0.1mM) 1.04 ± 0.03; (concentration: 0.5mM) 1.04 ± 0.052; (concentration: 1mM) 1 ± 0.046; (concentration: 2mM) 1.01 ± 0.071; (concentration: 4mM) 1.01 ± 0.042; (concentration: 6mM) 1.01 ± 0.067. Moreover, the NP40-soluble protein abundance (concentration: 8mM) came to 0.998 ± 0.057 and the NP40-soluble protein abundance (concentration: 10mM) was determined as 0.983 ± 0.065.

Consider “F5GWT4|Q9H4A3|Q9H4A3-2|Q9H4A3-5|Q9H4A3-6|Q9H4A3-7 (UniProt Q9H4A3)”, for which the NP40-soluble protein abundance was determined as 0.963 ± 0.058 (concentration: 0.1mM); 0.99 ± 0.079 (concentration: 0.5mM); 1 ± 0.081 (concentration: 1mM); 0.96 ± 0.07 (concentration: 2mM); 0.973 ± 0.061 (concentration: 4mM); 0.978 ± 0.066 (concentration: 6mM). Also, the NP40-soluble protein abundance reads like this: (concentration: 8mM) 0.999 ± 0.074; (concentration: 10mM) 0.994 ± 0.082.

For A0A087WXI1|Q6NVY1 (UniProt Q6NVY1), the NP40-soluble protein abundance runs as follows: (concentration: 0.1mM) 0.948 ± 0.045; (concentration: 0.5mM) 0.945 ± 0.042; (concentration: 1mM) 0.909 ± 0.082; (concentration: 2mM) 0.875 ± 0.083; (concentration: 4mM) 0.863 ± 0.087; (concentration: 6mM) 0.867 ± 0.092. In addition, the NP40-soluble protein abundance reads like this: (concentration: 8mM) 0.861 ± 0.096; (concentration: 10mM) 0.841 ± 0.096.

Regarding F5H8D7|P18887 (UniProt P18887), the NP40-soluble protein abundance (concentration: 0.1mM) came out at 0.976 ± 0.073; the NP40-soluble protein abundance (concentration: 0.5mM) worked out at 1.02 ± 0.085; the NP40-soluble protein abundance (concentration: 1mM) stood at 1.04 ± 0.081; the NP40-soluble protein abundance (concentration: 2mM) turned out to be 1 ± 0.1; the NP40-soluble protein abundance (concentration: 4mM) was found to be 1.03 ± 0.098; the NP40-soluble protein abundance (concentration: 6mM) is 1.06 ± 0.1. Besides, the NP40-soluble protein abundance is, setting by setting: (concentration: 8mM) 1.13 ± 0.1; (concentration: 10mM) 1.1 ± 0.12.

For “C9JWC4|Q8NCD3|Q8NCD3-2|Q8NCD3-3 (UniProt Q8NCD3)”, the NP40-soluble protein abundance is 1.07 ± 0.053 (concentration: 0.1mM); 1.12 ± 0.041 (concentration: 0.5mM); 1.15 ± 0.069 (concentration: 1mM); 1.18 ± 0.025 (concentration: 2mM); 1.19 ± 0.15 (concentration: 4mM); 1.18 ± 0.067 (concentration: 6mM). The NP40-soluble protein abundance reads like this: (concentration: 8mM) 1.2 ± 0.055; (concentration: 10mM) 1.13 ± 0.081.

For the target B9ZVT1|Q8IXT5 (UniProt Q8IXT5), the NP40-soluble protein abundance (concentration: 0.1mM) was 1.02 ± 0.081; the NP40-soluble protein abundance (concentration: 0.5mM) was 1.13 ± 0.19; the NP40-soluble protein abundance (concentration: 1mM) is 1.21 ± 0.078; the NP40-soluble protein abundance (concentration: 2mM) turned out to be 1.28 ± 0.25; the NP40-soluble protein abundance (concentration: 4mM) is 1.29 ± 0.29; the NP40-soluble protein abundance (concentration: 6mM) turned out to be 1.3 ± 0.32. Also, the NP40-soluble protein abundance by setting is: (concentration: 8mM) 1.45 ± 0.47; (concentration: 10mM) 1.48 ± 0.39.

On to “B1AMS2|Q14141|Q14141-2|Q14141-4 (UniProt Q14141)”, for which the NP40-soluble protein abundance runs as follows: (concentration: 0.1mM) 1.03 ± 0.053; (concentration: 0.5mM) 0.998 ± 0.011; (concentration: 1mM) 0.968 ± 0.062; (concentration: 2mM) 0.9155 ± 0.0055; (concentration: 4mM) 0.941 ± 0.054; (concentration: 6mM) 0.921 ± 0.016. For the same target, the NP40-soluble protein abundance runs as follows: (concentration: 8mM) 0.941 ± 0.1; (concentration: 10mM) 0.857 ± 0.013.

With A0A087WWS1|Q96FV9 (UniProt Q96FV9), the NP40-soluble protein abundance (concentration: 0.1mM) came out at 1.1 ± 0.016; the NP40-soluble protein abundance (concentration: 0.5mM) is 1.24 ± 0.086; the NP40-soluble protein abundance (concentration: 1mM) was 1.41 ± 0.19; the NP40-soluble protein abundance (concentration: 2mM) was 1.76 ± 0.41; the NP40-soluble protein abundance (concentration: 4mM) came to 2.08 ± 0.62; the NP40-soluble protein abundance (concentration: 6mM) is 2.26 ± 0.76. For the same target, the NP40-soluble protein abundance was determined as 2.37 ± 0.83 (concentration: 8mM) and 2.4 ± 0.91 (concentration: 10mM).

Regarding “E9PF32|H0YAY3|A2RUS2|A2RUS2-2 (UniProt A2RUS2)”, the NP40-soluble protein abundance reads like this: (concentration: 0.1mM) 1.1 ± 0.17; (concentration: 0.5mM) 1.13 ± 0.069; (concentration: 1mM) 1.05 ± 0.038; (concentration: 2mM) 1.1 ± 0.19; (concentration: 4mM) 1.1 ± 0.12; (concentration: 6mM) 1.1 ± 0.011. The NP40-soluble protein abundance (concentration: 8mM) is 1 ± 0.14 and the NP40-soluble protein abundance (concentration: 10mM) amounted to 1.01 ± 0.11.

For the target B4DTS2|Q9BZL6 (UniProt Q9BZL6), the NP40-soluble protein abundance (concentration: 0.1mM) was determined as 1.02 ± 0.021; the NP40-soluble protein abundance (concentration: 0.5mM) was 1.04 ± 0.034; the NP40-soluble protein abundance (concentration: 1mM) turned out to be 0.992 ± 0.053; the NP40-soluble protein abundance (concentration: 2mM) turned out to be 1.02 ± 0.055; the NP40-soluble protein abundance (concentration: 4mM) was found to be 1 ± 0.059; the NP40-soluble protein abundance (concentration: 6mM) is 0.97 ± 0.031. Besides, the NP40-soluble protein abundance is, setting by setting: (concentration: 8mM) 0.946 ± 0.045; (concentration: 10mM) 0.946 ± 0.033.

On to MYO1G (UniProt B0I1T2), for which the NP40-soluble protein abundance (concentration: 0.1mM) is 1.12 ± 0.027; the NP40-soluble protein abundance (concentration: 0.5mM) was found to be 1.47 ± 0.26; the NP40-soluble protein abundance (concentration: 1mM) was 1.95 ± 0.34; the NP40-soluble protein abundance (concentration: 2mM) was 2.5 ± 0.51; the NP40-soluble protein abundance (concentration: 4mM) is 2.75 ± 0.45; the NP40-soluble protein abundance (concentration: 6mM) turned out to be 2.67 ± 0.49. The NP40-soluble protein abundance came to 2.58 ± 0.3 (concentration: 8mM) and 2.35 ± 0.31 (concentration: 10mM).
